LASV entry inh = qHTS for Inhibitors of binding or entry into cells for Lassa Virus; Lassa virus pseudotype entry inhibition, cell reporter; AID 540256, 2011; Potency, µM (top dose mostly 37.9 µM), hits mostly inhibitors; 300,000 tested, 1.2% active; calls by dose curve; tested in HEK293 cells; further: nearly all actives have a fitted effect of over 50% in size
Shiga inhibitor = A qHTS for Small Molecule Inhibitors of Shiga Toxin. Vero cells, Shiga toxin protein synthesis inhibition reporter. inhibition, % at 38.7 µM. 290,000 tested, 9.2% active; in the data active means inhibition mostly above about 28%, no sharp cut-off; inactive means mostly below about 43%
Pf growth 48h = Primary qHTS for delayed death inhibitors of the malarial parasite plastid, 48 hour incubation | Potency, µM (doses to about 28.7 µM), usual class: inhibitors | 310,000 tested, 5.9% active | AID 504832, 2011 | P. falciparum luciferase growth in erythrocytes, 48 h
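Read-out is firefly luciferase luminescence from an integrated reporter in P. falciparum, so falling signal marks reduced parasite growth. Infected erythrocytes were at 2% hematocrit and 0.1% parasitemia (final) in Albumax-supplemented RPMI 1640.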
Cycloheximide cs = Cycloheximide Counterscreen for Small Molecule Inhibitors of Shiga Toxin. 300,000 tested, 12% active. cell reporter, cycloheximide protein synthesis inhibition counterscreen. max response, %; in the data active means max response mostly above about 13%, no sharp cut-off; inactive means mostly below about 14%; further: read at 38.3 µM for the half of the compounds with a filed dose
Marburg entry inh = qHTS for inhibitors of binding or entry into cells for Marburg Virus; Potency, µM (series often up to 37.8 µM), most hits filed as inhibitors; 300,000 tested, 1.8% active; Marburg virus pseudotyped entry inhibition, cell reporter; calls by dose curve; tested in HEK293 cells
Pf growth 96h = Primary qHTS for delayed death inhibitors of the malarial parasite plastid, 96 hour incubation; P. falciparum luciferase reporter growth, 96 h; Potency, µM (top dose mostly 28.7 µM), hits mostly inhibitors; 320,000 tested, 6.9% active
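Luminescence readout: decreased luciferase signal marks inhibited growth of reporter-expressing P. falciparum in infected red cells (2% hematocrit, 0.05% parasitemia final), exposed to compound two generations (96 h, 37 C, 5% CO2).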
Each line names hits and unclear results; the compound was inactive in the other large screens. The list is not random: actives were taken first. Their share in the collection is about 19%. Unless noted, the call rests on the fitted dose curve; in most records, active means well fitted inhibition curve with a large enough effect; inconclusive means small, poorly fitted or top-dose-only effect, or another doubt; inactive means no such curve, though single readings can be large or run the other way.

O=C(N/N=C/c1cccc(OCc2ccccc2)c1)c1ccc(Br)cc1	none
C[N+](C)(CCOc1ccccc1)Cc1ccccc1 (tested in a mixture with another compound)	Pf growth 48h 10.4µM
COc1ccc(-n2c(=O)c3ccc(C(=O)NCc4ccc(C)cc4)cc3n(Cc3ccc(C)cc3)c2=O)cc1	none (no result: Shiga inhibitor, Pf growth 48h, Cycloheximide cs, Pf growth 96h)
CCCc1nc(NCc2ccccc2)c(C#N)c2c1CCCC2	Pf growth 48h 6.6µM, Pf growth 96h inconclusive
CCOc1ccc(N=C(C)C2=C(O)c3ccccc3C2=O)cc1	LASV entry inh inconclusive, Shiga inhibitor 193.8, Cycloheximide cs 43.4, Marburg entry inh inconclusive
O=C1NC(=O)C(Cc2ccc(OCCN3COc4ccccc4C3=O)cc2)S1 (stereo unspecified)	Cycloheximide cs 25 (no result: LASV entry inh, Pf growth 48h, Marburg entry inh, Pf growth 96h)
CCC(=O)/C=C1/Sc2ccccc2N1CC	Shiga inhibitor 121, Cycloheximide cs 29
Cc1ccc(CN2C(=O)/C(=C\c3ccc(C(=O)NCc4cccnc4)cc3)Oc3ccccc32)cc1	LASV entry inh inconclusive, Pf growth 48h inconclusive, Pf growth 96h 1.7µM
Cc1oc(-c2ccccc2Cl)nc1CSCC(=O)NC1CC1	LASV entry inh inconclusive, Pf growth 48h inconclusive, Marburg entry inh inconclusive, Pf growth 96h inconclusive
Oc1ccc(CNc2cccc(F)c2F)c2cccnc12	Pf growth 48h 10µM, Pf growth 96h inconclusive (no result: LASV entry inh, Shiga inhibitor, Cycloheximide cs, Marburg entry inh)
Cc1nc(-c2ccccc2)[nH]c(=O)c1Oc1ccc(Cl)cc1Cl	none (no result: LASV entry inh, Marburg entry inh)
CCOC(=O)/C=C/C(=O)Nc1nccs1	Pf growth 48h inconclusive, Cycloheximide cs 15, Marburg entry inh inconclusive
Cc1cnc(NC(=O)c2cccc(S(=O)(=O)N3CCOCC3)c2)s1	Pf growth 96h inconclusive (no result: LASV entry inh, Shiga inhibitor, Cycloheximide cs, Marburg entry inh)
CCCCN1CNC(=S)N(c2cc(C)ccc2C)C1	Pf growth 96h inconclusive (no result: Pf growth 48h)
Cc1[nH]n2c(=O)c3c(nc2c1-c1ccccc1)CCCC3	Pf growth 48h inconclusive
CN(C)/C(=C\C(=O)c1ccccc1)C(=O)c1ccccc1	none (no result: Shiga inhibitor, Pf growth 48h, Cycloheximide cs, Pf growth 96h)
N#Cc1c(NCCN)nc(NCc2ccccc2)c2c1CCN(Cc1ccccc1)C2	Pf growth 48h 9.3µM, Marburg entry inh inconclusive
COc1ccc(CNC(=O)c2ccc[nH]2)cc1Cl	LASV entry inh inconclusive
CCOCCCNC(=S)N1C2CCC1CC(NC(=O)NC13CC4CC(CC(C4)C1)C3)C2 (stereo unspecified)	Pf growth 48h 4.65µM, Pf growth 96h 3.7µM
Cc1cccc(N2CCN(C(=O)c3ccccc3NC(=O)C3=CSCCO3)CC2C)c1 (stereo unspecified)	Pf growth 48h inconclusive, Pf growth 96h inconclusive (no result: LASV entry inh, Marburg entry inh)
O=C(Cn1cnc2ccccc21)c1ccccc1	Pf growth 96h inconclusive
CCOc1ccc(-c2cc3cc(OC)c(OC)cc3c(C)n2)cc1	none
COc1ccc(-n2nc(C(=O)NCC(=O)Nc3cc(C)ccc3OC)c3ccccc3c2=O)c(OC)c1	LASV entry inh 6.3µM, Pf growth 48h 12µM, Pf growth 96h inconclusive
OC[C@H]1O[C@@H](n2cnc3c(Nc4ccccc4)ncnc32)[C@H](O)[C@@H]1O	LASV entry inh inconclusive, Shiga inhibitor 108, Marburg entry inh inconclusive
CCCCNC(=O)CSC1=Nc2ccccc2C2=NC(CCC(=O)NCc3ccccc3OC)C(=O)N12 (stereo unspecified)	none (no result: Shiga inhibitor, Pf growth 48h, Cycloheximide cs, Marburg entry inh, Pf growth 96h)
CCCNc1ccc(C(=O)OCC)cc1[N+](=O)[O-]	Shiga inhibitor 83.0, Cycloheximide cs 52.0
Cc1cc(C)c(C(=O)CSc2nnc(-c3cccnc3)n2C)c(C)c1	Pf growth 48h 12µM (no result: Pf growth 96h)
Cc1nc2ccccc2c2oc(C(=O)NC3CC3)cc12	none (no result: LASV entry inh, Pf growth 48h, Marburg entry inh)
COc1ccc(NC(=O)C2CCCN2C(=O)OCc2ccccc2)cc1 (stereo unspecified)	none
COc1cccc(-c2ocnc2C(=O)Nc2ccc3c(c2)CCC3)c1	Pf growth 96h inconclusive
CCOC1Cc2ccccc2N(C(N)=O)c2ccccc21 (stereo unspecified)	none (no result: Pf growth 48h)
COc1cccc(/C=N/NC(=O)c2cnccn2)c1O	Shiga inhibitor 88.8, Pf growth 48h inconclusive, Cycloheximide cs 37.3 (no result: LASV entry inh, Marburg entry inh)
Cc1oc2cc(O)ccc2c(=O)c1Oc1ccc(F)cc1	none (no result: LASV entry inh, Marburg entry inh)

Source: PubChem BioAssay
